14-3-3g Raf: modulators of 14-3-3 gamma protein binding, primary screen, biochemical, fluorescence polarization. 14-3-3 protein gamma (Homo sapiens), P61981. 160,000 tested, 0.19% active. FP, 14-3-3gamma / TMR-pS259-Raf peptide binding. inhibition, % at 40 µM; in the data active means inhibition above about 30%;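 further: 0% = protein plus tracer without compound and 100% = blank with tracer alone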
Active calls of the source: *. Many of the other results were omitted from the sample, so hits are more common in it than they were.

Screening O=c1[nH]oc([N+](=O)[O-])c1[N+](=O)[O-] returned 14-3-3g Raf 3.
For O=[N+]([O-])c1ccc(Cl)c2nonc12 the results were 14-3-3g Raf -37.
For Cc1cc(OCC(=O)Oc2ccc(Cl)c(C)c2)ccc1Cl the results were 14-3-3g Raf -2.
`O=[N+]([O-])c1ccc(N2CCCC2)c2nonc12` gave 14-3-3g Raf 200*.
`O=[N+]([O-])c1ccc(N2CCCC2)c2ccccc12` gave 14-3-3g Raf -4.
